The values that follow come from PubChem BioAssay (NCI).

Structures are written as SMILES. About 83,000 compounds went through this panel and 20% of them were active in at least one assay; those are over-represented in the sample as a whole.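 Compound tested at a single concentration for 48 hours in 96-well plates; a percent growth value below 10 was scored as active.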 Values without a mark were called inactive. The source made the active and inactive calls.

What all share (experiment): NCI-60 one-dose screen, 48 h (100 = growth as untreated, 0 = no growth, -100 = all killed)
Holding throughout (conditions): 10 µM unless noted

For experiment [1], the system named is NCI-H23 lung.
Experiment [2] relates to NCI-H226 lung.
Experiment [3] has as its system NCI-H322M lung.
For experiment [4], the system named is HOP-62 NSCLC.
Experiment [5] relates to NCI-H460 lung.
In experiment [6] the test system is HOP-92 NSCLC.
For experiment [7], the system named is NCI-H522 lung.
For experiment [8], the system named is A549/ATCC NSCLC.
The subject of experiment [9] is 786-0 renal.
Experiment [10] deals with COLO 205 colon.
For experiment [11], the system named is DU-145 prostate.
Experiment [12] concerns MALME-3M melanoma.
For experiment [13], the system named is MDA-MB-231 breast.
Experiment [14] relates to RXF 393 renal.
Experiment [15] relates to SF-268 CNS.
Experiment [16] has as its system SF-295 CNS.
The subject of experiment [17] is SF-539 CNS.
The test system of experiment [18] is UACC-257 melanoma.
Experiment [19] concerns M14 melanoma.
The test system of experiment [20] is K-562 leukemia.

As for `C=C1C(=O)O[C@H]2[C@H]1CC/C(COC(=O)c1ccc(Br)cc1)=C\CC[C@@]1(C)O[C@@H]21`, the growth in [1] is 32.6%; in experiment [2], -55.8% (active); in experiment [3] it was 60.5%; in experiment [4] it was 25.8%; in experiment [5] it was 25.7%; in experiment [6] it was -73% (active). The growth was -78.1% (active) in experiment [7]; 16.2% in experiment [8]; -61% (active) in experiment [9]; -67.2% (active) in experiment [10]; -33.7% (active) in experiment [11]; -54.1% (active) in experiment [12]. The growth in experiment [13] was -56% (active); in [14] it was -86% (active); in experiment [15] it was 24.6%; in [16], 63.7%; in experiment [17], -76.3% (active); in experiment [18], 50.3%. The growth in [19] was -22.8% (active).

Regarding `COc1ccccc1S(=O)(=O)Nc1ccc2c3c(cc(-c4cnn(C)c4)nc13)C(=O)N2C`, the growth in [1] is 46.6%; in experiment [2], 61.9%; in experiment [3] it was 47.4%; in experiment [4] it was 33.3%; in [5], 46.9%; in [6] it was 27.4%. Further, the growth is 36% in experiment [7]; 38.6% in experiment [8]; 43.8% in experiment [9]; 15.8% in [10]; 64.2% in experiment [11]; 51.2% in [12]. The growth in experiment [13] was 40.7%; in [14], 40.2%; in experiment [15], 59.8%; in [16], 35.1%; in experiment [17], 34.6%; in experiment [18] it was 44.8%. Moreover, the growth in experiment [19] is 42.6%.

In the case of `COC(=O)CCCNS(=O)(=O)c1cc(C(=O)Nc2ccc(NC(=O)c3cc(S(=O)(=O)NCCCC(=O)OC)c(O)c(O)c3O)cc2)c(O)c(O)c1O`, the growth in [1] was 92.4%; in experiment [2], 98.4%; in experiment [3], 89.4%; in [4], 98.5%; in [5] it was 97.3%; in experiment [6] it was 115%. Besides, the growth in [7] is 86.1%; in [8] it was 83.2%; in experiment [9], 112%; in [10] it was 114%; in experiment [11], 98.1%; in experiment [12], 105%. Moreover, the growth was 94.7% in experiment [13]; 107% in experiment [14]; 91.9% in experiment [15]; 98.1% in experiment [16]; 102% in experiment [17]; 96.2% in experiment [18]. For the same molecule, the growth in experiment [19] was 98.3%.

As for `CC(C)(C)NC(C1=CC(C)(C)c2ccccc2C1=O)c1ccccc1` (stereo unspecified), the growth in experiment [1] was 9.47% (active); in [2], -68.6% (active); in [3] it was -1.08% (active); in [4], -13.8% (active); in [5] it was -49.2% (active); in experiment [6], -50.8% (active). Also, the growth in experiment [7] is -81.5% (active); in [8], -9.21% (active); in experiment [9], -94% (active); in experiment [10], -91.5% (active); in [11], -26.2% (active); in experiment [20], -34.8% (active). The growth in experiment [12] was -43% (active); in [13], -1.43% (active); in experiment [15], -11.3% (active); in [16], 37.8%; in experiment [17], -40.7% (active); in experiment [18], -59.3% (active). Moreover, the growth in experiment [19] was -41.5% (active).

For `CCn1c(SC)nnc1-c1cc2c([nH]c3ccccc32)c(-c2cccc(O)c2)n1`, the growth in experiment [1] was 39.8%; in experiment [2], 51.3%; in experiment [3], 50.1%; in experiment [4], 18.3%; in experiment [5] it was 9.54% (active); in experiment [6], -1.11% (active). Besides, the growth is 5.8% (active) in [7]; 26.5% in experiment [8]; 1.6% (active) in experiment [9]; 87.7% in [10]; 28.1% in experiment [11]; 33.1% in experiment [12]. In addition, the growth in experiment [13] is 23.1%; in experiment [14], -32.9% (active); in experiment [15], 32.4%; in experiment [16] it was -20.1% (active); in experiment [17] it was -9.07% (active); in [18] it was 57.4%.

On to `CCOc1cccc(Nc2nc(N)nc3[nH]c4ccc(O)cc4c23)c1`, for which the growth was 68.5% in [1]; 79.5% in experiment [2]; 65.1% in experiment [3]; 61.7% in experiment [4]; 82% in [5]; 25.9% in experiment [6]. The growth was 49.2% in [7]; 46.6% in experiment [8]; 52.8% in [9]; 96.9% in experiment [10]; 49% in experiment [11]; 96.9% in experiment [12]. The growth is 54.8% in experiment [13]; 43% in [14]; 44.6% in experiment [15]; 68.1% in experiment [16]; 81.4% in experiment [17]; 88.6% in experiment [18]. Also, the growth in experiment [19] was 75.3%.

On to `Cc1cccc(NC(=O)CCc2ccc(N3C(N)=NC(N)=NC3(C)C)cc2)c1`, for which the growth was 30.6% in experiment [1]; 100% in experiment [2]; 42.7% in [3]; 24% in experiment [4]; 19.8% in [5]; 32.5% in experiment [6]. Besides, the growth in [7] was 0.83% (active); in experiment [8] it was 11.8%; in experiment [9], -7.98% (active); in [10], 73.6%; in experiment [11] it was 50.9%; in experiment [20], 23.3%. Also, the growth in experiment [12] was 47.2%; in [13] it was 63.4%; in experiment [15], 33.8%; in [16], 64.9%; in experiment [17], 23.9%; in [18], 28.2%. The growth in [19] was 64.8%.

`CN(C)C(=O)Nc1nc2cc(Cl)c(Cl)cc2[nH]1`: the growth in experiment [1] was 11.4%; in experiment [2], 30.4%; in experiment [3], 39.9%; in [4], -38.6% (active); in [5], 2.78% (active); in [6] it was 75.3%. In addition, the growth is -58.1% (active) in experiment [7]; 3.32% (active) in [8]; -66.2% (active) in experiment [9]; -12.9% (active) in experiment [10]; 4.55% (active) in experiment [11]; -10% (active) in experiment [20]. Further, the growth was 47.4% in [12]; 46.1% in experiment [13]; 36.5% in [15]; 9.99% (active) in [16]; -24.7% (active) in experiment [17]; 17% in experiment [18]. Moreover, the growth in experiment [19] is -66.9% (active).
